FGF22 binding: FGF22 (human) thermal shift binding | Q9HCT0 | recombinant FGF22 thermal shift, SYPRO orange fluorescence; percent of sucrose octasulfate shift, DMSO zero | activity (Tm shift, normalised), % at 9.99 µM | 1.5% of 340,000 active;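 active means mean Tm shift, scaled 0 neutral to 100 positive control, at about 1.3% or above, every replicate too, limit read from the data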
Target sequence (Q9HCT0 whole entry, looked up): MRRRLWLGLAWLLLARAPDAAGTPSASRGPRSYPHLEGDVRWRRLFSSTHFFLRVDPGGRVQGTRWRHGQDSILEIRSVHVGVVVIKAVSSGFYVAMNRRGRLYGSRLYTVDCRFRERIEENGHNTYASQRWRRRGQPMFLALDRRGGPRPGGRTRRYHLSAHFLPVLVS
Vif imaging: blocks HIV Vif function. HEK293T cells, Vif self-association by quenched fluorescence, imaging, 24 h. inhibition, % at 7.49 µM. 0.35% of 340,000 active. AID 602346; in the data active means inhibition above about 50%, passing the limit was not always enough
F508del corr: CFTR F508del correction in bronchial cells | 0.36% of 350,000 active | CFBE cells, YFP halide quenching; stimulated with forskolin plus potentiator P3; % fluorescence drop versus neutral controls | activity (quench increase), % at 7.58 µM;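 active means mean added fluorescence quench of at least 8% versus neutral control, with both replicates also reaching 8%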;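 further: cells transiently co-express mutant CFTR-F508del with the halide-sensitive YFP; corrector assay measuring rescue of mutant channel to the surface after 24 h compound exposure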
Of the large screens only hits and unclear results are named; the others gave an inactive call. The list is not random: actives were taken first. Their share in the collection is about 1.7%.

CCCNC(=O)N1CC2(CCN(S(=O)(=O)c3cccc(OC)c3)CC2)c2c(n(C)c3cc(OC)ccc23)[C@H]1CO	none (no result: Vif imaging)
CN1c2ccc(-c3ccccc3F)cc2[C@H]2[C@H](CCN2C(=O)Nc2ccc(F)cc2)[C@H]1CO	none (no result: Vif imaging)
COc1ccc(S(=O)(=O)Nc2ccc3c(c2)C(=O)N([C@@H](C)CO)C[C@@H](C)[C@H](CN(C)Cc2ccc(C(F)(F)F)cc2)O3)cc1	none (no result: Vif imaging)
CC(C)CCNC(=O)NC(=O)COC(=O)CCN=C1NS(=O)(=O)c2ccccc21	FGF22 binding 44.4
CCn1c(SCC(=O)N2CCCC2=O)nnc1-c1cccs1	none (no result: Vif imaging)
Cc1cc(C(=O)Nc2cccc(C)c2C)n(-c2ccccc2)n1	none (no result: Vif imaging)
CCNC(=O)[C@@H]1[C@@H](CO)[C@@H]2Cn3c(ccc(-c4ccccc4F)c3=O)[C@H]1N2C(=O)CC	none (no result: Vif imaging)
CN1CCN(C(=O)c2cnn(-c3ccccc3)c2NC(=O)c2ccccc2)CC1	FGF22 binding 43.4
CO[C@H]1CC[C@H]2CCN(C)C(=O)[C@H](C)[C@H](OC)CN(C)C(=O)c3cc(C#N)ccc3OC[C@H]1O2	none (no result: Vif imaging)
CCC1(C)Cc2ccccc2-c2[nH]c(=S)[nH]c(=O)c21 (configuration not stated)	none
COC(=O)c1cc(OC)c(OC)cc1NC(=O)c1ccccc1	none (no result: FGF22 binding, F508del corr)
N=C1/C(=C/c2ccco2)C(=O)N=C2SC(CC(=O)N3CCCC3)=NN12	none
C[C@H]1[C@@H]2C[C@@]3(O[C@H](c4ccc(C(F)(F)F)cc4)N=C3C[C@@H]1c1ccccc1)N(Cc1ccncc1)C2=O	none (no result: Vif imaging)
C[C@H]1CN([C@@H](C)CO)S(=O)(=O)c2ccc(C#CC3CC3)cc2O[C@H]1CN(C)C(=O)Nc1cc(F)ccc1F	none (no result: FGF22 binding, Vif imaging)
Cc1ccc(SCCC(=O)Nc2ccccc2Br)cc1	FGF22 binding 43
Clc1cccc(Cc2c(-c3ccco3)nc3ccc(Br)cn23)c1	none (no result: Vif imaging)
C[C@@H]1CN([C@H](C)CO)C(=O)Cc2cc(NC(=O)CCN3CCOCC3)ccc2O[C@@H]1CN(C)S(=O)(=O)c1cccs1	none (no result: Vif imaging)
O=C(N/N=C/c1c(O)ccc2ccccc12)c1cccnc1	none (no result: F508del corr)
C[C@@H]1CN([C@H](C)CO)C(=O)c2cccc(NC(=O)c3cnccn3)c2O[C@H]1CN(C)Cc1ccccc1	none (no result: Vif imaging)
C[C@@H]1CN([C@@H](C)CO)C(=O)c2cccc(NC(=O)NC3CCCCC3)c2O[C@@H]1CN(C)S(C)(=O)=O	none (no result: Vif imaging)
Cc1nnc(SCc2cc([N+](=O)[O-])cc3c2OCOC3)n(N)c1=O	FGF22 binding 42.9
C[C@H]1CN([C@@H](C)CO)C(=O)c2cc(NC(=O)CCCN(C)C)ccc2O[C@@H]1CN(C)S(=O)(=O)c1ccc(Cl)cc1	none (no result: Vif imaging)
C[C@H](NC(=O)C[C@H]1CC[C@@H]2[C@H](COc3ccc(NS(=O)(=O)c4ccc(Cl)cc4)cc3C(=O)N2C)O1)c1ccccc1	none (no result: FGF22 binding, Vif imaging)
COc1ccc(S(=O)(=O)N[C@H]2C=C[C@@H](CC(=O)NCc3ccccc3F)O[C@H]2CO)cc1	none (no result: Vif imaging)
COc1cccc(CN2CCN(Cc3cc4ccccc4[nH]3)CC2CCO)c1 (configuration not stated)	none
COc1cccc(CN2CCN(Cc3[nH]c4ccccc4c3C)CC2CCO)c1 (configuration not stated)	FGF22 binding 43.0
Cc1ccc(OC(=O)c2ccccc2)cc1C	none
OCCC1CN(Cc2cccc3nccnc23)CCN1Cc1ccc(F)c(F)c1 (configuration not stated)	FGF22 binding 43.6
O=C(O)c1ccc(NC(=O)c2cn(-c3ccccc3)nc2-c2ccccc2)cc1	none (no result: FGF22 binding)
COc1ccc(OCc2n(CC(=O)OC3CC(C)CCC3C(C)C)c3ccccc3[n+]2C)cc1 (configuration not stated)	none
O=C(NNC(=O)c1cccs1)c1cccc(F)c1	none
C[C@H]1CN([C@@H](C)CO)C(=O)c2cccc(NC(=O)c3ccncc3)c2O[C@@H]1CN(C)S(=O)(=O)c1ccc(Cl)cc1	none (no result: Vif imaging)
O=C1CSC(=S)N1/N=C/c1cc(Br)c(O)c(Br)c1	Vif imaging 70 (no result: FGF22 binding, F508del corr)
CCS(=O)(=O)N1CC2(C1)[C@H](c1ccccc1)[C@H](CO)N2C(=O)C1CCCC1	none (no result: FGF22 binding, Vif imaging)
CCOc1ccc(CN2CCN(Cc3cc4ccccc4[nH]3)CC2CCO)cc1 (configuration not stated)	FGF22 binding 43.4
Cc1cccc(S(=O)(=O)N2CC[C@@H]3[C@H]2c2cc(C#Cc4cccnc4)ccc2N[C@@H]3CO)c1	none (no result: Vif imaging)
CCS(=O)(=O)Nc1ccc2c(c1)C(=O)N(C)[C@@H]1CC[C@@H](CC(=O)NCCOC)O[C@H]1CO2	none (no result: Vif imaging, F508del corr)
Cc1ncc(CO)c(/C=N/Nc2ccc(C(F)(F)F)cn2)c1O	F508del corr 12.3
CCC(=O)N1[C@H](CO)[C@H](c2ccc(C#CC3(O)CCCC3)cc2)[C@@H]1CNC(C)=O	none (no result: FGF22 binding, Vif imaging)
CCc1c(C)sc2nc3c(C(=O)N4CCOCC4)cc(C(=O)c4ccccc4O)cn3c(=O)c12	FGF22 binding 43
CC(C)C#Cc1ccc2c(c1)O[C@H](CN(C)C(=O)c1cccnc1)[C@H](C)CN([C@@H](C)CO)S2(=O)=O	none (no result: Vif imaging)
CC(=O)c1cc(-c2ccccc2)n(CCC(=O)NC2CCCC2)c1C	FGF22 binding 44.4
c1ccc2c(c1)C1=NCCN1c1ccccc1-2	F508del corr 11.3
COc1ccc(/C=N/NC(=O)C(=O)NCc2cccnc2)cc1	FGF22 binding 44
CCO[C@@H]1OC(C(=O)O)=C[C@H](C2CCCCC2)[C@H]1CCCO	none
CCOC(=O)[C@]12CCCC=C1N(Cc1cccc3ccccc13)C(=O)[C@H](CC(=O)NCc1cccc(C(F)(F)F)c1)C2	F508del corr 11 (no result: Vif imaging)
CN1c2ccc(-c3ccc(C#N)cc3)cc2[C@@H]2[C@@H](CCN2S(=O)(=O)c2cccc(F)c2)[C@H]1CO	none (no result: Vif imaging)
CC#CCOCC1CNC(=O)O1 (configuration not stated)	F508del corr 18
CCCNC(=O)N1C[C@H]2[C@@H](c3ccccc31)[C@@H](CO)N2C(=O)Cc1ccccn1	none (no result: Vif imaging)
CC(=O)Oc1ccc(-c2csc(Nc3ccc(Cl)cn3)n2)cc1	none
CCOc1cc(NC(=S)NCCCN2CCOCC2)c(OCC)cc1NC(=O)c1cccc(C)c1	none
C[C@H]1CN([C@@H](C)CO)C(=O)c2cc(NS(=O)(=O)c3cn(C)cn3)ccc2O[C@H]1CN(C)S(=O)(=O)c1ccccc1	none (no result: Vif imaging)
COc1cc(OC)c(C(=O)OCN2C(=O)c3ccccc3C2=O)cc1OC	none
O=C(NNC(=O)c1cccs1)c1ccc(F)cc1	FGF22 binding 43.1
COC(=O)C[C@H]1CC[C@@H]2[C@@H](COc3ccc(NC(=O)c4cc(C)on4)cc3C(=O)N2C)O1	none (no result: Vif imaging)
Cc1ccc(CN2CCC(CO)(CC3CCCCO3)CC2)o1 (configuration not stated)	none
N/C(=N\OC(=O)c1cc(-c2ccccc2)nc2ccccc12)c1ccccn1	FGF22 binding 43.3
C[C@H](O)C#Cc1cnc2c(c1)C(=O)N([C@H](C)CO)C[C@@H](C)[C@H](CN(C)C(=O)Cc1ccncc1)O2	none (no result: Vif imaging)
CCN1/C(=C2/OC(=S)N(C)C2=O)Sc2ccccc21	none (no result: FGF22 binding, F508del corr)
CN(C(=O)COc1ncnc2sccc12)c1ccccc1	FGF22 binding 43
Cc1cccc(C)c1OCC(=O)Nn1c(=O)[nH]c2ccccc2c1=O	FGF22 binding 43.1
Cc1ccc2c(c1)C=CC(C#N)N2C(=O)c1ccccc1 (configuration not stated)	none (no result: F508del corr)
O=C(Nc1nccs1)c1cc(-c2ccncc2)nc2ccccc12	none
